Laboratory results from PubChem BioAssay (EPA / NIEHS).
Results filed as inconclusive are left out. Calls of active or inactive are those of the source. Rule for the calls, unless noted: active = hit-call score of the fitted dose curve at least 0.9, where 1 is the maximum; inconclusive = response in the unintended direction; inactive = score below 0.9.

Columns and labels:
[1] = TOX21_p53_BLA_p2_viability: Viability Assessment in the Tox21 HCT-116 p53 Agonism Beta-lactamase Assay, Phase 2 (AID 2283591);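 note: compound exposure lasted 16 h at 37 °C; actives lower the ATP signal meaning cytotoxicity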
How it was run: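 HCT116 p53-bla cells, 4000/well, dosed after 5 h plating (217-fold dilution of DMSO stocks) and incubated 16 h at 37C. Viability taken as cellular ATP by CellTiter-Glo luminescence after 30 min RT; signal loss marks cytotoxicity.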

[2] = biological target: Cellular tumor antigen p53 (Homo sapiens) (UniProt P04637); assay: TOX21_p53_BLA_p2_ratio: Tox21 HCT-116 p53 Agonism Beta-lactamase Assay, Ratio, Phase 2 (AID 2283592)
Sequence of Cellular tumor antigen p53 (Homo sapiens) (P04637 whole entry, looked up): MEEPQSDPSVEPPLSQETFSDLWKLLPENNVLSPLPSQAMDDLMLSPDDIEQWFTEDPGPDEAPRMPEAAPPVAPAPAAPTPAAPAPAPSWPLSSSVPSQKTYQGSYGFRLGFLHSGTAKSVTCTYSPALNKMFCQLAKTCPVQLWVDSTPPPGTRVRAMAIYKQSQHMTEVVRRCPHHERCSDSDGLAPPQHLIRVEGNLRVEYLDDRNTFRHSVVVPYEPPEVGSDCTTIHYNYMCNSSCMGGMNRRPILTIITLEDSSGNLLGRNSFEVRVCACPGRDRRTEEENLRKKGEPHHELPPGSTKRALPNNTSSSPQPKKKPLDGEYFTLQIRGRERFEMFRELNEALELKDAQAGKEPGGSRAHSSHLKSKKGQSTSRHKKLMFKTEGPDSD
How it was run: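 Read-out is the blue/green (460/530 nm, 405 nm excitation) ratio after 2 h CCF4-AM loading, fitted as gain versus DMSO. Compounds, pinned at 217-fold dilution from DMSO stocks, stayed 16 h on HCT-116 beta-lactamase reporter cells seeded 5 h earlier.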

[3] = TOX21_p53_BLA_p3_viability: Viability Assessment in the Tox21 HCT-116 p53 Agonism Beta-lactamase Assay, Phase 3 (AID 2283593);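 note: cells exposed to compound for 16 h before reading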
How it was run: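 HCT116 cells, 4000/well, dosed 5 h after plating by pin transfer (217-fold dilution from DMSO stock) and incubated 16 h at 37C, 5% CO2. Viability read as ATP luminescence with CellTiter-Glo after 30 min at room temperature.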

[4] = biological target: Cellular tumor antigen p53 (Homo sapiens) (UniProt P04637); assay: TOX21_p53_BLA_p5_ratio: Tox21 HCT-116 p53 Agonism Beta-lactamase Assay, Ratio, Phase 5 (AID 2283599)
How it was run: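 HCT-116 p53-bla cells (4000/well) plated 5 h, dosed with compound (217-fold DMSO dilution) for 16 h at 37 C; CCF4-AM substrate 2 h at room temperature. Activity is the 460/530 nm emission ratio (405 nm excitation), fitted in gain-of-signal direction versus DMSO.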

[5] = TOX21_p53_BLA_p5_viability: Viability Assessment in the Tox21 HCT-116 p53 Agonism Beta-lactamase Assay, Phase 5 (AID 2283600)
How it was run: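 Viability came from CellTiter-Glo ATP luminescence, read after 30 min at room temperature. Before this, HCT-116 p53-bla cells (4000/well) had 16 hours of compound exposure at 37C, with DMSO stocks diluted 217-fold on transfer.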

[6] = biological target: Cellular tumor antigen p53 (Homo sapiens) (UniProt P04637); assay: TOX21_p53_BLA_p4_ratio: Tox21 HCT-116 p53 Agonism Beta-lactamase Assay, Ratio, Phase 4 (AID 2283601)
How it was run: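 HCT-116 p53 beta-lactamase reporter cells (4000/well) preincubated 5 h, then compound (217-fold dilution of DMSO stock) for 16 h at 37C. CCF4-AM substrate added 2 h at room temperature; 460/530 nm emission ratio fitted upward versus DMSO.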

[7] = ACEA_ER_AUC_viability: ACEA Biosciences xCELLigence Real-Time Cell Analysis on Estrogen Receptor Agonism for Viability (AID 2283782);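 note: hit means loss of impedance signal meaning reduced cell growth or viability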
How it was run: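 Read-out: real-time electrical impedance (RT-CES) area under curve, loss of signal taken as reduced viability, normalized to DMSO baseline. T-47D cells, charcoal-stripped serum medium, compounds up to 100 uM final, continuous exposure, 80 h.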

[8] = CCTE_Harrill_HTTr_Viability_MCF7: CCTE's 6-hour Cell Viability Assessment for the High-Throughput Transcriptomics (HTTr) Platform, in MCF-7 cells cultured in DMEM + 10% fetal bovine serum, Harrill Lab (AID 2284010; active = hit-call score of the fitted dose curve at least 0.9, where 1 is the maximum; inactive = score below 0.9)
How it was run: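 PI exclusion, high-content imaging; 8-pt dilution series, 6 h exposure; bidirectional fit vs DMSO (neg. ctrl/baseline); gain of signal = loss of membrane integrity.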

[9] = CCTE_Harrill_HTTr_Apoptosis_MCF7: CCTE's 6-hour Apoptosis Assessment for the High-Throughput Transcriptomics (HTTr) Platform, in MCF-7 cells cultured in DMEM + 10% fetal bovine serum, Harrill Lab (AID 2284011; active = hit-call score of the fitted dose curve at least 0.9, where 1 is the maximum; inactive = score below 0.9)
How it was run: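 High-content imaging of CellEvent Caspase 3/7 Green signal follows a six-hour exposure, with eight concentrations per chemical. MCF-7 cells grown in DMEM plus 10% fetal bovine serum; activity fitted in both directions against DMSO.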

[10] = CCTE_Harrill_HTTr_CellCount_MCF7: CCTE's Cell Proliferation Assessment for the High-Throughput Transcriptomics (HTTr) Platform, Harrill Lab (AID 2284012);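 note: count of Hoechst-stained nuclei per well by high-content imaging in MCF-7 cells; cells exposed to compound for six hours; intended direction is loss of nuclei count meaning fewer cells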
How it was run: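 Readout: Hoechst nuclear count by high-content imaging. MCF-7, 8-point dilution series, 6 h exposure. Bidirectional fit vs DMSO baseline.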

[11] = biological target: Cellular tumor antigen p53 (Homo sapiens) (UniProt P04637); assay: TOX21_p53_BLA_p3_ratio: Tox21 HCT-116 p53 Agonism Beta-lactamase Assay, Ratio, Phase 3 (AID 2283596)
How it was run: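 Cells were seeded at 4000/well, rested 5 h at 37C, then dosed with DMSO compound solutions (217-fold dilution) for 16 h. CCF4-AM substrate was loaded for 2 h at room temperature, and the 460/530 nm emission ratio was fitted for gain of signal versus DMSO.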

[12] = TOX21_p53_BLA_p4_viability: Viability Assessment in the Tox21 HCT-116 p53 Agonism Beta-lactamase Assay, Phase 4 (AID 2283597);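 note: hits lower the luminescence signal meaning cytotoxicity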
How it was run: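 Cytotoxicity as reduced cellular ATP (CellTiter-Glo luminescence, 30 min room temperature), measured in the same wells following the CCF4 FRET p53 reading. Human HCT-116 cells received compounds in DMSO (217-fold dilution) for 16 h.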

C[N+](C)(C)CCOC(N)=O
outcome [1]: inactive | outcome [2]: inactive | outcome [3]: inactive | outcome [4]: inactive | outcome [5]: inactive | outcome [6]: inactive

CN(C)CCCNCCC#N
outcome [1]: inactive | outcome [2]: inactive | outcome [3]: inactive | outcome [5]: inactive | outcome [6]: inactive | outcome [7]: inactive

CC(C)CCC[C@@H](C)[C@H]1CC[C@H]2[C@@H]3CC=C4C[C@@H](O)CC[C@]4(C)[C@H]3CC[C@]12C
outcome [1]: inactive | outcome [2]: inactive | outcome [3]: inactive | outcome [4]: inactive | outcome [6]: inactive

CCC(=O)OCC(=O)[C@@]1(OC(=O)CC)[C@H](C)C[C@H]2[C@H]3[C@H]([C@@H](O)C[C@@]21C)[C@@]1(C)C=CC(=O)C=C1C[C@H]3Cl
outcome [1]: inactive | outcome [2]: inactive | outcome [3]: inactive | outcome [4]: inactive | outcome [5]: inactive | outcome [6]: inactive

CC(=O)Nc1ccc(N)cc1
outcome [1]: inactive | outcome [2]: inactive | outcome [3]: inactive | outcome [6]: inactive

C[C@]12CC[C@@H]3c4ccc(OS(=O)(=O)O)cc4CC[C@H]3[C@@H]1CCC2=O
outcome [1]: inactive | outcome [2]: inactive | outcome [3]: inactive | outcome [6]: inactive

C=C(C)C1CCC(C)(O)CC1 (stereo unspecified)
outcome [1]: inactive | outcome [2]: inactive | outcome [3]: inactive | outcome [4]: inactive | outcome [5]: inactive | outcome [6]: inactive | outcome [8]: inactive | outcome [9]: inactive | outcome [10]: inactive

C/C(=N\O)c1ccc(OCC(=O)N2CCCCC2)cc1
outcome [1]: inactive | outcome [2]: inactive | outcome [3]: inactive | outcome [5]: inactive

NC(=O)c1ccccc1N
outcome [1]: inactive | outcome [2]: inactive | outcome [3]: inactive | outcome [5]: inactive

CC(C)(C)OC=O
outcome [1]: inactive | outcome [2]: inactive | outcome [3]: inactive | outcome [4]: inactive | outcome [5]: inactive | outcome [6]: inactive

CCC(N)(CO)CO
outcome [1]: inactive | outcome [2]: inactive | outcome [3]: inactive | outcome [5]: inactive | outcome [6]: inactive

COc1cc(-c2ccc(=O)[nH]n2)ccc1OC(F)F
outcome [1]: inactive | outcome [2]: inactive | outcome [3]: inactive | outcome [5]: inactive | outcome [6]: inactive

N[C@H]1C(O)O[C@H](CO)[C@@H](O)[C@@H]1O (stereo partly specified)
outcome [1]: inactive | outcome [2]: inactive | outcome [3]: inactive | outcome [4]: inactive | outcome [5]: inactive | outcome [6]: inactive

O=C(O)[C@H](O)[C@@H](O)[C@H](O[C@@H]1O[C@H](CO)[C@H](O)[C@H](O)[C@H]1O)[C@H](O)CO
outcome [1]: inactive | outcome [2]: inactive | outcome [3]: inactive | outcome [5]: inactive

C=CC1=C(C(=O)O)N2C(=O)[C@@H](NC(=O)C(=NOCC(=O)O)c3csc(N)n3)[C@H]2SC1
outcome [1]: inactive | outcome [2]: inactive | outcome [3]: inactive | outcome [4]: inactive | outcome [6]: inactive

CN1C(=O)CC(C)(c2ccccc2)C1=O (stereo unspecified)
outcome [1]: inactive | outcome [2]: inactive | outcome [3]: inactive | outcome [4]: inactive | outcome [6]: inactive

CNCCS(=O)(=O)O
outcome [1]: inactive | outcome [2]: inactive | outcome [3]: inactive | outcome [4]: inactive | outcome [5]: inactive | outcome [6]: inactive

CCCCCCCCCCCCOC(=O)c1ccc(O)cc1
outcome [1]: inactive | outcome [2]: inactive | outcome [3]: inactive | outcome [4]: inactive | outcome [5]: inactive | outcome [6]: inactive

Cc1[nH]cnc1CN1CCc2c(c3ccccc3n2C)C1=O
outcome [1]: inactive | outcome [2]: inactive | outcome [3]: inactive | outcome [4]: inactive | outcome [5]: inactive | outcome [6]: inactive

CO/N=C(\C(=O)N[C@@H]1C(=O)N2C(C(=O)OCOC(=O)C(C)(C)C)=C(/C=C\c3scnc3C)CS[C@H]12)c1csc(N)n1
outcome [1]: inactive | outcome [2]: inactive | outcome [3]: inactive | outcome [4]: inactive | outcome [6]: inactive

CC1(C)C(O)C(C)(C)C1O (stereo unspecified)
outcome [1]: inactive | outcome [2]: inactive | outcome [3]: inactive | outcome [4]: inactive | outcome [5]: inactive | outcome [6]: inactive

O=C(OC(=O)c1ccccc1)c1ccccc1
outcome [1]: inactive | outcome [2]: inactive | outcome [3]: inactive | outcome [5]: inactive | outcome [6]: inactive

Cl[Si](Cl)(c1ccccc1)c1ccccc1
outcome [1]: inactive | outcome [2]: inactive | outcome [3]: inactive | outcome [5]: inactive

CCCCCCOc1ccccc1C(N)=O
outcome [1]: inactive | outcome [2]: inactive | outcome [11]: inactive | outcome [12]: inactive | outcome [4]: inactive | outcome [5]: inactive

O=C(Nc1ccc(C(=O)O)c(O)c1)c1ccccc1
outcome [1]: inactive | outcome [2]: inactive | outcome [11]: inactive | outcome [12]: inactive | outcome [4]: inactive | outcome [5]: inactive | outcome [6]: inactive

Cc1c(C(C)C)c(=O)n(-c2ccccc2)n1C
outcome [1]: inactive | outcome [2]: inactive | outcome [11]: inactive | outcome [12]: inactive | outcome [4]: inactive | outcome [5]: inactive

CN(C)c1ccc(C2(c3ccc(N(C)C)cc3)OC(=O)c3cc(N(C)C)ccc32)cc1
outcome [1]: inactive | AC50 [2]: 60.7 µM (active) | AC50 [11]: 13.5 µM (active) | outcome [12]: inactive | outcome [4]: inactive | outcome [5]: inactive | AC50 [6]: 38.5 µM (active)

CCCCNCCCC
outcome [1]: inactive | outcome [2]: inactive | outcome [11]: inactive | outcome [12]: inactive | outcome [4]: inactive | outcome [5]: inactive

C[N+](C)(C)CCOC(=O)CCC(=O)OCC[N+](C)(C)C
outcome [1]: inactive | outcome [2]: inactive | outcome [11]: inactive | outcome [12]: inactive | outcome [4]: inactive

CCOC(=O)[C@H](CCc1ccccc1)N[C@H]1CS[C@H](c2cccs2)CN(CC(=O)O)C1=O
outcome [1]: inactive | outcome [2]: inactive | outcome [11]: inactive

CN(C)c1ccc(/C=C/c2ccc([N+](=O)[O-])cc2)cc1
outcome [1]: inactive | outcome [2]: inactive | outcome [11]: inactive | outcome [12]: inactive
